How the values were obtained:
Assay in all cases: log2 ratio of Biotin-Ahx-Ub-VS probe labelling (fragment/DMSO); higher = less target engagement (more negative = stronger competition), active = hit call of the paper (q ≤ 0.05, log2 ratio ≤ -1)
Conditions in all cases: compound concentration: 200 uM; treatment time: 3 h
USP42 = target: T1, USP42 (UniProt Q9H9J4)
T1 sequence (whole entry): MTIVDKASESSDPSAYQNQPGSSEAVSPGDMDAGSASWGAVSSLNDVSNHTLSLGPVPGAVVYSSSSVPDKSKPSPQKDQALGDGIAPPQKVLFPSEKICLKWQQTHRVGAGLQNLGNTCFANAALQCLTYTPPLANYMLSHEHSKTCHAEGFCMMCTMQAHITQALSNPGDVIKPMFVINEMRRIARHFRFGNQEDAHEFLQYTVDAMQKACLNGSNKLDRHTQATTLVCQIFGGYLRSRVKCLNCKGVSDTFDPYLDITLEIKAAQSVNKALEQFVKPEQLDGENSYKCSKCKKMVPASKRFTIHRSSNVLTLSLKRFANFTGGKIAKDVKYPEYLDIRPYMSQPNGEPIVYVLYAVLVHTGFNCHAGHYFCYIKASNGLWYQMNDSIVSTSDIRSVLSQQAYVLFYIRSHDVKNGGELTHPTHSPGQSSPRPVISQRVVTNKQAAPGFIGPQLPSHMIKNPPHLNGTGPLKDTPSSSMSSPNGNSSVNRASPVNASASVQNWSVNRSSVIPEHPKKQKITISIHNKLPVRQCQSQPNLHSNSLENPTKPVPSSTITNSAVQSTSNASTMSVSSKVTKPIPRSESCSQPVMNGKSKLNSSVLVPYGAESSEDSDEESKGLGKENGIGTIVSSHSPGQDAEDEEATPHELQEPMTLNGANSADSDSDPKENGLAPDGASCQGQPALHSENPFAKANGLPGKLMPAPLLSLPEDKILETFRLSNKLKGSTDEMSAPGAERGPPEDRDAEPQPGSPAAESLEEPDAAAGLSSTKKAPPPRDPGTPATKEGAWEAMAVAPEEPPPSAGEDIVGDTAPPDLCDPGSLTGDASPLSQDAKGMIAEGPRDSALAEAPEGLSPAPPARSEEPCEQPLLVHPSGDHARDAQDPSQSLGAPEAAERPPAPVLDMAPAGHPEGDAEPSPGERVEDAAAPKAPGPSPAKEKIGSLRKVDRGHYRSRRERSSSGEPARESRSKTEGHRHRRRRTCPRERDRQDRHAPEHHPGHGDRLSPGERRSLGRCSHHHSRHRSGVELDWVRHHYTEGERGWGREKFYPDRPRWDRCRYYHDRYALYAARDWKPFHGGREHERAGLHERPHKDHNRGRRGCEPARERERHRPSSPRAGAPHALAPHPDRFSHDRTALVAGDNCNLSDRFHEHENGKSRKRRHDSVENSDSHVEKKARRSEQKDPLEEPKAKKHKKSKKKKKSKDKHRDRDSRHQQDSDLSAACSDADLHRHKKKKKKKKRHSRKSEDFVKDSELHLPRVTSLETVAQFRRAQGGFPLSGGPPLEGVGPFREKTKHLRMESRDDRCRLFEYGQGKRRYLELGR
Outline: (§1)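 Each value is an average log2 ratio of fragment to vehicle, tested by unpaired t-test. The underlying Spectronaut label-free quantities were global-median-normalised, and only proteins with ≥2 unique peptides were included. Triplicate HEK293T lysate samples (495 µg) were exposed to fragment at 200 µM or vehicle for 3 h, then to Biotin-Ahx-Ub-VS at 0.5 µM final for 1 h, before NeutrAvidin enrichment of labelled DUBs, LysC and trypsin digestion, and diaPASEF LC-MS/MS.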

USP46 = USP46 (UniProt P62068)
Outline: as §1

USP47 = target: T2, USP47 (UniProt Q96K76)
T2 sequence (whole entry): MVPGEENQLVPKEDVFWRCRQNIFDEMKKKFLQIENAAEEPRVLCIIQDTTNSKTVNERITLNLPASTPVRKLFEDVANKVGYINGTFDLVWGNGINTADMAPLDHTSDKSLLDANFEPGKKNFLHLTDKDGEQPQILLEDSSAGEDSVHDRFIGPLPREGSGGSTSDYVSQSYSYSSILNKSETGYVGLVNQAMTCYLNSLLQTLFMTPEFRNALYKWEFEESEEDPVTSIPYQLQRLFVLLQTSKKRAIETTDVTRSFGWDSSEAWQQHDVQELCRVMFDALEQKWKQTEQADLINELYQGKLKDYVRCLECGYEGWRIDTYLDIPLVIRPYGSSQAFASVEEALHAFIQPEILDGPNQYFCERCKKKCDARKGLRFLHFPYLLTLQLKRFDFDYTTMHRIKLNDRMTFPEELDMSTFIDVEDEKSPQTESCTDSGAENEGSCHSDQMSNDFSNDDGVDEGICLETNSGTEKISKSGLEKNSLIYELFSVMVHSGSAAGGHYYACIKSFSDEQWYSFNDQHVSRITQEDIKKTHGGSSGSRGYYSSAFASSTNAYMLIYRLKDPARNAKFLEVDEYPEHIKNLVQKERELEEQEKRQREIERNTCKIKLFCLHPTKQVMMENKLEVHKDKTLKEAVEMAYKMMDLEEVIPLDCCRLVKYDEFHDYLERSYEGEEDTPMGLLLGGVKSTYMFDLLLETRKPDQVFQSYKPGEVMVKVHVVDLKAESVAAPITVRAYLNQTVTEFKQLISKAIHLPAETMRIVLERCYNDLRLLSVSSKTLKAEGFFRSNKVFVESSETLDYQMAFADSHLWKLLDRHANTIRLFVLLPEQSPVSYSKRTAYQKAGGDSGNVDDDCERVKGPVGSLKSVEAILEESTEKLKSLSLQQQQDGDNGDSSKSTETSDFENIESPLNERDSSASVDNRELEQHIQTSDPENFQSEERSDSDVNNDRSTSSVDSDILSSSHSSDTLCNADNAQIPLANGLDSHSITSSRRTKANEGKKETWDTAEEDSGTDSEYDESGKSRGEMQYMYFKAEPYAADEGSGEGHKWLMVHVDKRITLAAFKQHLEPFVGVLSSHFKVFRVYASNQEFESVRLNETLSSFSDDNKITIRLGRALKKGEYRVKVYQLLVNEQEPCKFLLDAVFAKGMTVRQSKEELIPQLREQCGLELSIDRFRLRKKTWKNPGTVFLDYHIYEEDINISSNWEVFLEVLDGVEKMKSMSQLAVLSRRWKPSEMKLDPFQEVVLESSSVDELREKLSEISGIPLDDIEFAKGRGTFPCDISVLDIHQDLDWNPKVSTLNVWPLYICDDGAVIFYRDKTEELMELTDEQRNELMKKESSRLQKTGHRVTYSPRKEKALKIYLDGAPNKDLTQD
Outline: as §1

USP48 = target: T3, USP48 (UniProt Q86UV5)
T3 sequence (whole entry): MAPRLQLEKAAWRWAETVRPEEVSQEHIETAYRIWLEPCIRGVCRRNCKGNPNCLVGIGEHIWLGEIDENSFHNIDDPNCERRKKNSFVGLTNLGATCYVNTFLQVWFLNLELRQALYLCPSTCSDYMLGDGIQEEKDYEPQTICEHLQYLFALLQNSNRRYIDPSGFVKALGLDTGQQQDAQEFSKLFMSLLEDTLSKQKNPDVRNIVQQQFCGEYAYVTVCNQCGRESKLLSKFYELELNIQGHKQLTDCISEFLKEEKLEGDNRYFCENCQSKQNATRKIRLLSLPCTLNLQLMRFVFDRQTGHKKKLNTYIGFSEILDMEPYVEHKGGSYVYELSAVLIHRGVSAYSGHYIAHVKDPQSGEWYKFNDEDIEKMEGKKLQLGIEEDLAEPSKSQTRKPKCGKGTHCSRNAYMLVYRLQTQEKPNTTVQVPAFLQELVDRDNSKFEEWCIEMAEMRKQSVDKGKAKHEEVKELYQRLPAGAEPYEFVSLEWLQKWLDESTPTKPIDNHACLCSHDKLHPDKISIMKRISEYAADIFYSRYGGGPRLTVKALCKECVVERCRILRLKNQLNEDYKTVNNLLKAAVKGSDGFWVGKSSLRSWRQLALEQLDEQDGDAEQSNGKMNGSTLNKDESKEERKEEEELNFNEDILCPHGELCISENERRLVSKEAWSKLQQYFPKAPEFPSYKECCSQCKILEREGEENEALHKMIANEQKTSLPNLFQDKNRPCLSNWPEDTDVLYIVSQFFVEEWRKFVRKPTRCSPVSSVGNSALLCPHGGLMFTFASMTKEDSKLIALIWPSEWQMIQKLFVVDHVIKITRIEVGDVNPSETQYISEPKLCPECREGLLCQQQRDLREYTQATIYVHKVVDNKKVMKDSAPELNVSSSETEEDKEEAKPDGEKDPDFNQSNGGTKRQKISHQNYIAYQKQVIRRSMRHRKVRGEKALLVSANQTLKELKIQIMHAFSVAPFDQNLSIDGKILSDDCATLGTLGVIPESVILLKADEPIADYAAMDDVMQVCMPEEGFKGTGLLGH
Outline: as §1

USP5 = target: T4, USP5 (UniProt P45974)
T4 sequence (whole entry): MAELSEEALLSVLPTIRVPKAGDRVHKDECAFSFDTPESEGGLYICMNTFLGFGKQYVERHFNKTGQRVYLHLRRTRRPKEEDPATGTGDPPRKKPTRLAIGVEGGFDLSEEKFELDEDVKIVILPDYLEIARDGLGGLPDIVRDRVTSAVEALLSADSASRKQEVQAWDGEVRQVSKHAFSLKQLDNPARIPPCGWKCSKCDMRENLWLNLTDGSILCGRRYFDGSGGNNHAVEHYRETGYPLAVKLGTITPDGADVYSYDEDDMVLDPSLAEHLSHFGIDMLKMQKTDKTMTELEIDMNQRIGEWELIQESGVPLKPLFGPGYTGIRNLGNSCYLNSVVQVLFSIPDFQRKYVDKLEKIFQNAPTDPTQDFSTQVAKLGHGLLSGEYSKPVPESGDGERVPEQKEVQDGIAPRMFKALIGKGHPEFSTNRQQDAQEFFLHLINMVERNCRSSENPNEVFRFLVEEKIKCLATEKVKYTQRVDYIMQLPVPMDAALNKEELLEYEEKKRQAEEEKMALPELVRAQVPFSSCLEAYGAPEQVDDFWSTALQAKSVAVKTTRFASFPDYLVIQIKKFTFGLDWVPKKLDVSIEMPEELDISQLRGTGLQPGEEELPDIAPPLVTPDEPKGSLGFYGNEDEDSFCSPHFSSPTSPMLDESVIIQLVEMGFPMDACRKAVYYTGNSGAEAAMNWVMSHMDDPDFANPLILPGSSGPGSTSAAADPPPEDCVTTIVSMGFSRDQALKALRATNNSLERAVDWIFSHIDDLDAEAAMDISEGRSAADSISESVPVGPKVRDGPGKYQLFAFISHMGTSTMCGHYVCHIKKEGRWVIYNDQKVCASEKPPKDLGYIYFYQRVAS
Outline: as §1

USP54 = USP54 (UniProt Q70EL1)
Outline: as §1

USP7 = USP7 (UniProt Q93009)
Outline: as §1

USP8 = target: T5, USP8 (UniProt P40818)
T5 sequence (whole entry): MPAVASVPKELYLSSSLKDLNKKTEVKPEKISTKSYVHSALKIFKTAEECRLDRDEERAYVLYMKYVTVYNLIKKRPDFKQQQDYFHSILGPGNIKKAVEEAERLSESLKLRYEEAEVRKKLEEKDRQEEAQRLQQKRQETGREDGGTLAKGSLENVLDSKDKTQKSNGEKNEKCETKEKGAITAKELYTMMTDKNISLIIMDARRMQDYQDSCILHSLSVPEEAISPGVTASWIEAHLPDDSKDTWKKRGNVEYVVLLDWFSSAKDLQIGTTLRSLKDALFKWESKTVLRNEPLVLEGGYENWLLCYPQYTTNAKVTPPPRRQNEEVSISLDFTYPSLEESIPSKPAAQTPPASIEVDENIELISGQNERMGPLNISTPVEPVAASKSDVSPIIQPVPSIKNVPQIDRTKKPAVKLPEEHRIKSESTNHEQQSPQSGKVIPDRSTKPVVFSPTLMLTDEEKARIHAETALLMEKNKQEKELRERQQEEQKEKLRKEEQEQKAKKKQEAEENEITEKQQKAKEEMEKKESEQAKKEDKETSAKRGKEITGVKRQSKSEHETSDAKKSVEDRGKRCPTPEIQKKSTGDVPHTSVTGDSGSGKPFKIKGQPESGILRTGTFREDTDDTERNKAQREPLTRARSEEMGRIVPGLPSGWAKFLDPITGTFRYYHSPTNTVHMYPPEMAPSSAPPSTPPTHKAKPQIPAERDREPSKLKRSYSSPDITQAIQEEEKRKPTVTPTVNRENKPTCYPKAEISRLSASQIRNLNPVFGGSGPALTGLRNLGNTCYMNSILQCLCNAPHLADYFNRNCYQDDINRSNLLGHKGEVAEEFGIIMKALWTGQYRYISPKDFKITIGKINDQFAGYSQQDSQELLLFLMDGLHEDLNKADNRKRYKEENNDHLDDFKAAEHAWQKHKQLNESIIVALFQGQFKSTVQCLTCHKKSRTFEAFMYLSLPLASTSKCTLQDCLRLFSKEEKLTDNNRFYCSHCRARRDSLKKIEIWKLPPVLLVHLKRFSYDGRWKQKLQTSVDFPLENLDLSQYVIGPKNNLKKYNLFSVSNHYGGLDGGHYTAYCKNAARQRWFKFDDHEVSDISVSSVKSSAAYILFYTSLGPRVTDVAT
Outline: as §1

USP9X = USP9X (UniProt Q93008)
Outline: as §1

UniProt O00487 = target: UniProt O00487
Outline: as §1

Measured: log2 ratio of Biotin-Ahx-Ub-VS probe labelling

Sequence of UniProt O00487 (O00487 whole entry): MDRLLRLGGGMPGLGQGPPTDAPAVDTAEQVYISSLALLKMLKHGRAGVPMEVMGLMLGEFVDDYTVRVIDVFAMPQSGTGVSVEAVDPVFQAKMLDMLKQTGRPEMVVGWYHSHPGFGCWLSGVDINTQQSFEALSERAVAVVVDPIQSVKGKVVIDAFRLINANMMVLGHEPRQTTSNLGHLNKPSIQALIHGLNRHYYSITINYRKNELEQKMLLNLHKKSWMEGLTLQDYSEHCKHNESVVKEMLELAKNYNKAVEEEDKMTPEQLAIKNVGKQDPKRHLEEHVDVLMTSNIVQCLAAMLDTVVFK
Sequence of USP9X (Q93008 whole entry): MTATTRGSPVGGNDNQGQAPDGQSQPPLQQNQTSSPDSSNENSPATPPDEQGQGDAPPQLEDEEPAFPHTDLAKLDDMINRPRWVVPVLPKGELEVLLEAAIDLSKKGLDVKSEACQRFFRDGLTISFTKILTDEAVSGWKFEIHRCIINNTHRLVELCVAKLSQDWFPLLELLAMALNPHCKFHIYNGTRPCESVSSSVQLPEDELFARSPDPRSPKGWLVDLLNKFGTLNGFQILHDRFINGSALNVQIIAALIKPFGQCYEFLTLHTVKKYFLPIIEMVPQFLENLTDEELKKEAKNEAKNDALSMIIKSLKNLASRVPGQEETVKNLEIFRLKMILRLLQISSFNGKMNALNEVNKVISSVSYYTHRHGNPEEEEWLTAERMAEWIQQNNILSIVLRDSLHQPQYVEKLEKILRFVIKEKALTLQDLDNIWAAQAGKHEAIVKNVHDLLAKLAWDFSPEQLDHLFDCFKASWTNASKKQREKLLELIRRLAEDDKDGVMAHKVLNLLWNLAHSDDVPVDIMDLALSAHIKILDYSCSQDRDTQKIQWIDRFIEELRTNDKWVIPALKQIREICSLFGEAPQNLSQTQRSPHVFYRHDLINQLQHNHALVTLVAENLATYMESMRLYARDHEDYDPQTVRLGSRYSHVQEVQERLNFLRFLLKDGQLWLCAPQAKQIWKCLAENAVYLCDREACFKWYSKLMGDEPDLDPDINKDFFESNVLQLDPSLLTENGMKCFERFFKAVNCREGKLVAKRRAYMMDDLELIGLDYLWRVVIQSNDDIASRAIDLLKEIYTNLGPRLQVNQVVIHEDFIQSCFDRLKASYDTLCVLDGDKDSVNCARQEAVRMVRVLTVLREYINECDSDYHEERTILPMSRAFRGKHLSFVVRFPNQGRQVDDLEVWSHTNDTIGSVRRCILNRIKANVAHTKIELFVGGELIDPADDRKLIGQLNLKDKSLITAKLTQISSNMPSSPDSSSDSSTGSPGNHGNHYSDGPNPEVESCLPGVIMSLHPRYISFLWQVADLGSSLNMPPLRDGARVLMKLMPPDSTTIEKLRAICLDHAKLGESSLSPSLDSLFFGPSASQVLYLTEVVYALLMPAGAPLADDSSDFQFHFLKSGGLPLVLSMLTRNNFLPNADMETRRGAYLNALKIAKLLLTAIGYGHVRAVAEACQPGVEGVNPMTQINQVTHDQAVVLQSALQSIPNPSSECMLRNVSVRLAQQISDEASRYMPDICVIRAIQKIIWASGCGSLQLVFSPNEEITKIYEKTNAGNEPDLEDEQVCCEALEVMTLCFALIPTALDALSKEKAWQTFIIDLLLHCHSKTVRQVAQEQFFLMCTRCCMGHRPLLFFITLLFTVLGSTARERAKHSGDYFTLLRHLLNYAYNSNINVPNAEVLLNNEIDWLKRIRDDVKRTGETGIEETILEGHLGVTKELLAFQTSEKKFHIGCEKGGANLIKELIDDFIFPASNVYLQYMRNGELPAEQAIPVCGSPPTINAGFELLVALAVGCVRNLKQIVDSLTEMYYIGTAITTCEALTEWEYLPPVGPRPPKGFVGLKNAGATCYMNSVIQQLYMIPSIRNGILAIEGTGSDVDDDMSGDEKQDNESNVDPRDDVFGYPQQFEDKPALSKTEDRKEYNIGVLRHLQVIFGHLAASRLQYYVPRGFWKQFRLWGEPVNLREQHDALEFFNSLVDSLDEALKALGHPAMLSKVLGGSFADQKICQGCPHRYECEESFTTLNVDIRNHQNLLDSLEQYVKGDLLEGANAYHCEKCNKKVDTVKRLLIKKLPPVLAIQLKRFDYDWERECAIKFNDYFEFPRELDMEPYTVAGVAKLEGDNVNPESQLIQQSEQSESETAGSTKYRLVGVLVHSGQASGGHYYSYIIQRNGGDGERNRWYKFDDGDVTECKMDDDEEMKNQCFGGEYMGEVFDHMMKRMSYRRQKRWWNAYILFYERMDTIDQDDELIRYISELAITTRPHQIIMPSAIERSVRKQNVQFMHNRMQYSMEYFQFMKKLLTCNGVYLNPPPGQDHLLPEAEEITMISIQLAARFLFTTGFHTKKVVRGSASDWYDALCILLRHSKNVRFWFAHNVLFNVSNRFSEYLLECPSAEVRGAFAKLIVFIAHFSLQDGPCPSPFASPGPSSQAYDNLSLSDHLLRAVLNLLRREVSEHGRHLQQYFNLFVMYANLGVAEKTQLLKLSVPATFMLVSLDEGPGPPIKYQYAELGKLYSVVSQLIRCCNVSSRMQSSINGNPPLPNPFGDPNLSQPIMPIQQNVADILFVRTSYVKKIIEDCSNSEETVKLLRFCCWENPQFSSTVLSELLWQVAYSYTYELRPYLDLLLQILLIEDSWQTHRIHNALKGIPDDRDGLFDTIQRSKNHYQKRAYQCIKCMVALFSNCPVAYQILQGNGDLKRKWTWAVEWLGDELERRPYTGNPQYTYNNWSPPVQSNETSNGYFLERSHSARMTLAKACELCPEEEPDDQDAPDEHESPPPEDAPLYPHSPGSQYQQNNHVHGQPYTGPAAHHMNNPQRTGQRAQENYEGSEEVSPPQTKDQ
Sequence of USP46 (P62068 whole entry): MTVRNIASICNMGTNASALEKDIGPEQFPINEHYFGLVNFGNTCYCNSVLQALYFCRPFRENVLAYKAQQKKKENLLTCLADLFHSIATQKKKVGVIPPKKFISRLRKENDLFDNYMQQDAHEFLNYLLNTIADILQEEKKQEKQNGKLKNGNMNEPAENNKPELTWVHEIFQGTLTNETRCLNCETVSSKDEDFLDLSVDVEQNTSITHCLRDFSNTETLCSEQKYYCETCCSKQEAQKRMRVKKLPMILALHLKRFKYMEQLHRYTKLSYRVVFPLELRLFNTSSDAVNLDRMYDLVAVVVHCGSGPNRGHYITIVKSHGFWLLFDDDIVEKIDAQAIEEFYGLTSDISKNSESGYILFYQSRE
Sequence of USP54 (Q70EL1 whole entry): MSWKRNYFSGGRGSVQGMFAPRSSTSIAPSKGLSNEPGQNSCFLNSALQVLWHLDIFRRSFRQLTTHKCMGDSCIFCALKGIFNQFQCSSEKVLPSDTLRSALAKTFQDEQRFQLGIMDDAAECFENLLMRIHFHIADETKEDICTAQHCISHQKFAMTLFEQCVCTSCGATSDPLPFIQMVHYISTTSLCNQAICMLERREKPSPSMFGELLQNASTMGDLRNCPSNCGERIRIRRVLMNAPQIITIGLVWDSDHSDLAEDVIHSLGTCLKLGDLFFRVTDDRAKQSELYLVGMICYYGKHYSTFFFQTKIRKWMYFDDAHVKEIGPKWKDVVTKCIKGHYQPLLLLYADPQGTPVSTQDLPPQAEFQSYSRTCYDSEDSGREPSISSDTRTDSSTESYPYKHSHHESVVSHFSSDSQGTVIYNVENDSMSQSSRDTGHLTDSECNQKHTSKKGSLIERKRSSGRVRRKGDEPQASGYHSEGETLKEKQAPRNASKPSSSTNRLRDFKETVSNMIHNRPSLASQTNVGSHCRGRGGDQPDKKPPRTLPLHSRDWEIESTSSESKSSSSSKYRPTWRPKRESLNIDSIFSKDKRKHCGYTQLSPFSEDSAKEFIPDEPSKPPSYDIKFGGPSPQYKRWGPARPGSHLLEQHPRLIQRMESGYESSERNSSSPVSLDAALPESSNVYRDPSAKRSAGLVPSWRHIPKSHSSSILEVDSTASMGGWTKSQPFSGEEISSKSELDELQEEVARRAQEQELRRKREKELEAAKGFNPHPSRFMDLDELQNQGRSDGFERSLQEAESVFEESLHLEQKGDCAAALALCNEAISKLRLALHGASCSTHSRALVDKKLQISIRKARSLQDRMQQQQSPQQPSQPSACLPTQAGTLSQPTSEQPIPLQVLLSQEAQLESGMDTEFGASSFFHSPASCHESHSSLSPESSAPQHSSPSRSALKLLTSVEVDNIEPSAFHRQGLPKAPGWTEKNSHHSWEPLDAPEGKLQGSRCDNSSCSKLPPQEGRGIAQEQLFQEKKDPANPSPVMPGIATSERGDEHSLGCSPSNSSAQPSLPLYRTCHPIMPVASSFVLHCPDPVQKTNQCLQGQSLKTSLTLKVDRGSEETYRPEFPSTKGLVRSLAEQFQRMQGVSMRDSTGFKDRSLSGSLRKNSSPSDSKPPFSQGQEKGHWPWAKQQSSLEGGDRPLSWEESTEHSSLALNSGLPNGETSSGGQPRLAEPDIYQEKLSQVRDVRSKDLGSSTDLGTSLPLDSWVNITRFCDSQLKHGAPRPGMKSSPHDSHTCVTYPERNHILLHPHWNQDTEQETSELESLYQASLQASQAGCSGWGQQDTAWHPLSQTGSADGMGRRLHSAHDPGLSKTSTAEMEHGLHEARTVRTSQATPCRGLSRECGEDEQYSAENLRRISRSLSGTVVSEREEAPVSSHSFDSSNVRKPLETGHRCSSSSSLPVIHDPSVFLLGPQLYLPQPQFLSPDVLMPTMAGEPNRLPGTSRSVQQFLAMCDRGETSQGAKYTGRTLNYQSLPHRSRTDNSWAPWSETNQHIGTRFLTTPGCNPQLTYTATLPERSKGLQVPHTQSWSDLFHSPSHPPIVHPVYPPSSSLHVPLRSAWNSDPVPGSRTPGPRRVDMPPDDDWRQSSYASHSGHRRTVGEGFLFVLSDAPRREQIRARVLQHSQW

O=C(CCl)Nc1ccc(Cl)c(F)c1
inactive: USP42 -0.0407 | USP46 -0.231 | USP47 -0.798 | USP48 -0.731 | USP5 -0.223 | USP54 -0.268 | USP7 -0.646 | USP8 -0.207 | USP9X -0.282 | UniProt O00487 -0.0232

— the supplement of paper PMC11732987, “Enantioselective OTUD7B fragment discovery through chemoproteomics screening and high-throughput optimisation” (Communications Chemistry, 2025)
